According to PubChem BioAssay:
Records with an inconclusive call do not appear. Values without a mark were called inactive. Active and inactive are the calls of the source.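 Rule for the calls: active = viability at or below 27.92% in each of two runs, the all-compound median minus 4 SD; inconclusive = no clear call, values can overlap the other calls; inactive = the rest.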

Assay: viability of PTEN-null HCT116 cells – cell-based, HCT116 clonal line, CellTiter-Glo, pilot screen (AID 824);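 note: 0% = 20 µM Hyamine control and 100% = vehicle cell control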
Conditions: HCT116 PTEN-deleted viability, 60 h, at 10 µM, active compounds read low

SMILES | viability
CCCOc1cccc(C(=O)Nc2cccnc2)c1 | 96.2%
COc1ccc(-c2n[nH]c(C)c2-c2cnn(-c3ccccc3)c2)c(O)c1 | 92.2%
COc1ccc(OC)c(NC(=O)C2CCC(CNc3c(N4CCC(C)CC4)c(=O)c3=O)CC2)c1 (stereo unspecified) | 70.1%
COC(=O)c1c(NC(=O)C2CC2)sc2c1CCCC2 | 81.7%
CC(C)Oc1ccc(NC(=O)Oc2ccccc2)cc1 | 96.8%
COCCNc1oc(-c2ccccc2Cl)nc1C#N | 89.3%
O=c1c2ccccc2nc(N2CCN(c3ccccc3)CC2)n1Cc1ccccc1 | 72.8%
CCC(Sc1nc2c(cnn2-c2ccccc2)c(=O)[nH]1)C(=O)OC (stereo unspecified) | 91.5%
Cn1c(-n2c(CCCN3C(=O)c4ccccc4C3=O)nc3ccccc3c2=O)nc2ccccc21 | 87.2%
CCOC(=O)C1Cn2c(nc3c(c2=O)C2(CCCC2)Cc2ccccc2-3)S1 (stereo unspecified) | 77.4%
COC(=O)c1ccc(CSc2ccc3nnc(-c4cccc(F)c4)n3n2)o1 | 91.4%
CCOc1ccccc1C(=O)Nc1ccc2nc(N3CCN(c4ncccn4)CC3)cc(C)c2c1 | 2.14% (active)
O=C(O)CC1C(=O)NCCN1C/C=C/c1ccccc1 (stereo unspecified) | 93.1%
CCN1CCN(CC(=O)Nc2cccc(C)c2)C(=O)C1=O | 95.6%
CCCCOc1ccccc1C1NC(=O)NC(C)=C1C(=O)OCCOC (stereo unspecified) | 88.1%
Brc1ccc(-c2nnc3ccc(N4CCN(c5ccccc5)CC4)nn23)cc1 | 75.5%
